High-throughput results from PubChem BioAssay.
KKLEB tox: cytotoxicity in KKLEB CF airway cells, primary screen, cytotoxicity control for CF NF-kB inhibitor project, cell-based, uHTS, fluorescence assay plates | KKLEB CF airway cells viability, ATPlite luminescence, overnight; active compounds read low; cells stimulated with P. aeruginosa culture filtrate | activity change (cytotoxicity), % at 5 µM | 360,000 compounds, 0.36% hits;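 active = corrected activity change at or below -50% at 5 µM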
Peg3 promoter: Peg3 promoter-driven luciferase inhibitors, primary screen, cell-based, HeLa, luciferase luminescence; inhibition, % at 20 µM; HeLa PEG-Prom luciferase reporter, overnight; 360,000 compounds, 1.7% hits; AID 588405, 2011;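 active = inhibition of at least 50% at 20 µM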
LGR2 inh: inhibitors of bursicon-induced LGR2 CRE-luciferase signal, primary screen, cell-based, HEK293, CRE-luciferase reporter, bursicon stimulation. bursicon-stimulated, 4 h. inhibition, % at 9.99 µM. 380,000 compounds, 0.35% hits;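 active = drop in luminescence signal, shown as inhibition above about 50% in the replicate tests, limit read from the data, passing the limit was not always enough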;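 also: agonist challenge used bursicon conditioned medium at about half maximal strength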
HSP90 refold inh: HSP90 inhibitors, primary screen, cell lysate, luminescence; Heat shock protein HSP 90 (rabbit reticulocyte lysate; luciferase refolding); Rabbit reticulocyte lysate, luciferase refolding luminescence, 3 h; inhibition, % at 5.6 µM; 290,000 compounds, 0.91% hits; AID 1789, 2009;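 active = inhibition above the screen-wide mean plus 3 SD, computed separately per campaign, cut at about 16% in these data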;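 also: 0% = DMSO wells and 100% = 60 µM geldanamycin wells; inhibitors lower the luminescence because luciferase stays unfolded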
Mdm2-MdmX inh: inhibitors of human Mdm2-MdmX association, primary screen, cell-based, luminescence, split luciferase, SaOS-2, uHTS; Protein Mdm4 (Homo sapiens) + E3 ubiquitin-protein ligase Mdm2 (Homo sapiens), …; SaOS-2 split-luciferase Mdm2/MdmX complementation; inhibition, % at 8 µM; 330,000 compounds, 3% hits; AID 485346, 2010;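 active = inhibition of at least 50% at 8 µM in the primary screen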
Target sequence (O15151 whole entry, looked up): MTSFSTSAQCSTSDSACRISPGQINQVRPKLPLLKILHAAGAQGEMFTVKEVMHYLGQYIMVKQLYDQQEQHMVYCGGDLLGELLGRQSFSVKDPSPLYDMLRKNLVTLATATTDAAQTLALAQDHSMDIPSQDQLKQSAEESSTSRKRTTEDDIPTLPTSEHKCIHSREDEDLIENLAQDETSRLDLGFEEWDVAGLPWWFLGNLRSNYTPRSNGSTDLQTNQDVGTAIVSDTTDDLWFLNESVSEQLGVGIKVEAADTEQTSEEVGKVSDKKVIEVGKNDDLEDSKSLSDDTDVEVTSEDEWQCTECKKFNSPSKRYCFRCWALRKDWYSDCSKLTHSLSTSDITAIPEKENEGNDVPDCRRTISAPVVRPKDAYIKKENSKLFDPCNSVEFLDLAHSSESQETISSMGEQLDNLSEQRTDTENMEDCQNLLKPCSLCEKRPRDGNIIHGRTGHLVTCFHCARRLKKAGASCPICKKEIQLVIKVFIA
Target sequence (Q00987 whole entry, looked up): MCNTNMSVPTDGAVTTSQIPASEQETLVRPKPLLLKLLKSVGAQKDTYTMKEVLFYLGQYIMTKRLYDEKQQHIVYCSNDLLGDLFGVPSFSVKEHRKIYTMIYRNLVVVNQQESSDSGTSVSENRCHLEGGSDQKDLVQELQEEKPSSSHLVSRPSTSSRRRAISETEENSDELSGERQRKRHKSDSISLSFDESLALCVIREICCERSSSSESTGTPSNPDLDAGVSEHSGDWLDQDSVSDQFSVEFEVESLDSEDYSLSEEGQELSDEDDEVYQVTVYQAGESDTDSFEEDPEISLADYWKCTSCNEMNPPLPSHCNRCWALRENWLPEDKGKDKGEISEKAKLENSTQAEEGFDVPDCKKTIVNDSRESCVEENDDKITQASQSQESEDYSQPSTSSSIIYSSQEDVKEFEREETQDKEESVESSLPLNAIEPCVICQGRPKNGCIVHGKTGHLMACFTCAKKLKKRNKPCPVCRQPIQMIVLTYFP
CF NFkB block: inhibitors of PAF-induced NF-kB signaling, primary screen, cell-based, GFP fluorescence, uHTS. KKLEB NF-kB-GFP reporter, GFP fluorescence overnight. AID 588850, 2011. 360,000 compounds, 0.86% hits. inhibition, % at 5 µM;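 active = at least 50% inhibition at 5 µM, scaled per plate between neutral and stimulator controls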;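 also: PAF is a Pseudomonas aeruginosa culture filtrate used as stimulus; plate controls were PAF-stimulated DMSO wells for no effect and unstimulated DMSO wells for full effect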
Mdm2-MdmX conf: Mdm2-MdmX complex disruptors, retested hits, confirmation, luminescence, single concentration | shares compounds with Mdm2-MdmX inh | Mdm2-MdmX binding, luminescent assay | inhibition, % at 8 µM | 10,000 compounds, 55% hits; in the data active = inhibition above about 40%
FLuc counter: full-length luciferase signal inhibition, confirmation, counter-screen for Mdm2/MdmX interaction inhibitor project, cell-based, single concentration, SaOS-2; shares compounds with Mdm2-MdmX inh; SaOS-2 full-length luciferase counterscreen, luminescence; inhibition, % at 8 µM; 6,200 compounds, 77% hits; AID 504607, 2011;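 active = mean inhibition at 8 µM reaching about 37%, which flags the compound as non-specific, limit read from the data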;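 also: p53-null SaOS-2 cells with luciferase driven by a doxycycline-inducible promoter; compound on cells about two nights before reading with doxycycline added after day one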
* hit, by the source's call; / = no result given; ! = repeats disagree. Rows were chosen to be rich in hits. Some 3.6% of all compounds tested hit in one or more screens of this group.

SMILES | KKLEB tox | Peg3 promoter | LGR2 inh | HSP90 refold inh | Mdm2-MdmX inh | CF NFkB block | Mdm2-MdmX conf | FLuc counter
NC(N)=Nc1nc(-c2ccccc2)c2ccccc2n1 | 13 | 57* | / | 5 | 62* | -99 | 39 | /
O=c1[nH]c(CN2CCN(c3ccccc3)CC2)nc2scc(-c3ccccc3)c12 | -20 | 47 | 18 | 4 | 72* | 4 | 73* | 54*
Cc1ccc(OCCN2CCN(CC(O)Cn3c4ccccc4c4ccccc43)CC2)cc1 (stereo unspecified) | / | / | -10 | 4 | 85* | / | 27 | /
CCOC(=O)c1c(C)n(C)c2ccc(OCC(O)CNC(CC)CO)cc12 (stereo unspecified) | -4 | 2 | 29 | 3 | -23 | 3 | / | /
Cn1c(=O)c(C(=O)COC(=O)c2cc(C(F)(F)F)nc3c(C(F)(F)F)cccc23)c(N)n(CC2CC2)c1=O | / | / | 10 | 1 | 77* | / | 3 | /
C=CCn1c(SCC(=O)Nc2sccc2C(N)=O)nc2sc(CC)cc2c1=O | -4 | 57* | / | -4 | 59* | -14 | 38 | 74*
c1ccc(OCCOCCN2CCN(C(c3ccccc3)c3ccccc3)CC2)cc1 | -19 | 24 | 3 | 5 | 52* | 14 | 15 | /
CCC1(C)Cc2c(sc3nc(SCC(=O)c4ccccc4)[nH]c(=O)c23)CO1 (stereo unspecified) | -1 | 5 | 32 | 0 | 9 | -21 | / | /
Cc1ccc2nc(SCC(=O)Nc3ccccc3N3CCOCC3)c(C#N)cc2c1 | -6 | 19 | / | 3 | 40 | -3 | / | /
Cc1csc(NC(=O)c2ccc(Cl)cc2[N+](=O)[O-])n1 | 8 | -190 | -35 | 3 | -62 | 3 | / | /
Cc1cccc(C)c1NC(=O)COC(=O)c1cccc2c1C(=O)c1ccccc1C2=O | -9 | 20 | / | 1 | 59* | -13 | 35 | 77*
COc1ccc(Cn2c(=S)[nH]c3cc(C(=O)NCc4cccnc4)ccc3c2=O)cc1 | 0 | -4 | -5 | -5 | 74* | -20 | -8 | /
Cc1ccccc1CS(=O)(=O)c1cnc2ccccc2n1 | -20 | 40 | / | 2 | 55* | -20 | 24 | /
O=C(C[C@@H]1CC[C@H]2[C@@H](COC[C@H](O)CN2Cc2ccccc2)O1)N[C@H]1CCN(Cc2ccccc2)C1 | / | / | -4 | / | / | / | / | /
CCc1nnc(NC(=O)CSc2nc(-c3ccccc3)c(-c3ccccc3)o2)s1 | -13 | 27 | 0 | -4 | 55* | 15 | 42* | 92*
CCCC(=O)NC(c1ccc(OC)c(OC)c1)c1cc(Cl)c2cccnc2c1O (stereo unspecified) | -5 | 48 | 16 | 4 | 73* | -2 | 60* | 28
CC(=O)c1ccc(Nc2cc(C)nc3c(C)cccc23)cc1 | -21 | -102 | -115 | 4 | 33 | 5 | / | /
COc1ccc(S(=O)(=O)Nc2ccc3c(c2)C(=O)N([C@H](C)CO)C[C@@H](C)[C@H](CN(C)Cc2ccc(C(=O)O)cc2)OCCCC[C@@H](C)O3)cc1 | / | / | -4 | / | / | / | / | /
C[C@H]1CN([C@@H](C)CO)C(=O)CCCn2cc(nn2)CO[C@H]1CN(C)Cc1ccc2c(c1)OCO2 | / | / | 2 | / | / | / | / | /
COC1=C(Nc2ccc(O)cc2)C(=O)c2ccccc2C1=O | 4 | -36 | -11 | -2 | -32 | 19 | / | /
COc1ccc(C2CC(c3ccccc3)=NN2c2ccc(S(N)(=O)=O)cc2)cc1OC (stereo unspecified) | 13 | 13 | -8 | 4 | -9 | 3 | / | /
O=[N+]([O-])c1cccc2c1ccc1ncccc12 | -10 | -7 | -25 | -2 | 56* | 35 | 34 | /
Nc1nc(-c2ccc(F)cc2)cc(C(F)(F)F)n1 | -15 | -13 | / | 8 | 20 | 23 | / | /
O=C(CCCN1C(=O)/C(=C/c2ccccc2Cl)SC1=S)N1CCCC1 | -11 | 35 | 29 | 9 | 76* | 5 | 31 | /
O=C(C[C@H]1C[C@H]2c3cc(NC(=O)C4CCOCC4)ccc3O[C@H]2[C@H](CO)O1)NC1CCCC1 | / | / | -3 | / | / | / | / | /
SMILES | KKLEB tox | Peg3 promoter | LGR2 inh | HSP90 refold inh | Mdm2-MdmX inh | CF NFkB block | Mdm2-MdmX conf | FLuc counter
C=CC[C@@H](CC(=O)N[C@@H](CO)Cc1ccccc1)C(=O)N[C@H](COC(=O)[C@@H](CC=C)CC(=O)OC(C)(C)C)Cc1c[nH]c2ccccc12 | 6 | 44 | 14 | / | 41 | -21 | / | /
CC(C)(C)Nc1nc(N2CCCC2)nc(N2CCCC2)n1 | -18 | 29 | / | -3 | 55* | 17 | 37 | /
N=c1c(-c2nc3ccccc3[nH]2)cc(C(=O)c2cccs2)nn1-c1ccc(Cl)cc1 | / | / | / | -3 | 63* | / | 30 | /
CCOc1ccc(C(=O)Nc2ccc(-c3cc4ccccc4oc3=O)c(C)c2)cc1[N+](=O)[O-] | -31 | 22 | 20 | 0 | 26 | 10 | / | /
C=CCC[C@@H](Cc1ccc(F)cc1)C(=O)OC[C@@H](Cc1c[nH]c2ccccc12)NC(=O)[C@H](CC=C)CC(=O)N(CCO)Cc1ccccc1 | -2 | 52* | 43 | / | 94* | 27 | 26 | /
CC(C)NC(=O)N(C)C[C@@H]1OCCCC[C@@H](C)Oc2ccc(NS(=O)(=O)c3ccc(Cl)cc3)cc2C(=O)N([C@@H](C)CO)C[C@H]1C | / | / | -1 | / | / | / | / | /
COc1ccc(Oc2ccc(/C=C/C(=O)c3cccc(OC)c3)cc2[N+](=O)[O-])cc1 | 1 | 114* | 13 | 0 | 97* | -28 | 19 | 26
Cc1[nH]nc2ncc(C(=O)c3cc(F)ccc3O)cc12 | -14 | 19 | / | 10 | 52* | 50 | 35 | 61*
CCOc1cc(-c2c(C#N)c(N)nc3c2CCc2ccccc2-3)ccc1O | -8 | 2 | 12 | -1 | 81* | -35 | 79* | 51*
COc1ccc(CNC(=O)C[C@@H]2C[C@@H]3c4cc(NC(=O)CN(C)C)ccc4O[C@@H]3[C@H](CO)O2)cc1 | / | / | 6 | / | / | / | / | /
COCC(=O)Nc1ccc2c(c1)C(=O)N(C)C[C@H](OC)[C@@H](C)CN(C(=O)Cc1ccccn1)[C@@H](C)CO2 | / | / | -3 | / | / | / | / | /
CCCc1nnc(NC(=O)CCS(=O)(=O)Cc2ccccc2)s1 | -1 | 4 | 10 | -7 | 57* | 1 | 7 | /
COc1ccc(CNC(=O)C(c2ccc(C)cc2)N(Cc2cccs2)C(=O)c2ccc3c(c2)OCCO3)cc1 (stereo unspecified) | -94* | 63* | / | 7 | 75* | 100* | 75* | 60*
